This passage reports inhibition results from PubChem BioAssay AID504329 (Southern Research Specialized Biocontainment Screening …, 2011).

Where “and” joins values, the source holds several entries; their conditions need not be identical. Equal entries are not always repeated. Hit rate of the full screen: of about 340,000 compounds, about 1,000 (0.29%) were called active. Not all results are given here. Entries with a potency or affinity are not part of this list. Unmarked numbers belong to inactive results. Rule as the data show it: inconclusive = inhibition above about 27% without an active follow-up result; inactive = below that.

This assay in a line: NS1A inhibition, H1N1 influenza, cell based functional assay (AID 504329). Particulars: percent inhibition, at 12.5 µM, hits give high values.
As to `CCOc1cccc(C2C(C(=O)c3ccc(C)o3)=C(O)C(=O)N2c2nnc(C)s2)c1` (centres undefined), the inhibition was 3.08%.
The value for `CC1(c2ccccc2)NC(=O)N(NC(=O)COC(=O)c2cc(Br)ccc2O)C1=O` (centres undefined) was -5.16%; that for `O=C(NCCN1CCCCC1)c1ccc(Cl)nc1Cl` was -3.64%; that for `Cc1ccc(S(=O)(=O)Nc2cccc3ncccc23)cc1` was -4.33%.
With `Cc1ccc(S(=O)(=O)Nc2cccc3cccnc23)cc1` the figure was -11%; with `Cc1ccc(S(=O)(=O)Nc2ccc(O)c3cccnc23)cc1`, -4.48%; with `Cc1ccc(S(=O)(=O)Nc2cc(Cl)c(O)cc2C)cc1`, 6.58%.
With `Cc1nn(-c2ccccc2)c(C)c1/C=C/C(=O)OCC(=O)Nc1ncc(Cl)cc1Cl`, the inhibition was -0.68%.
With `CCc1ccc2[nH]c(C)c(CN3CCCCCC3)c(=O)c2c1` the figure was 6.48%; with `Cc1ccc(NC(=O)CSc2nnc(-c3ccco3)o2)cc1`, 5.76%; with `Cc1cc(NC(=O)CSc2nnc(-c3ccccc3)o2)no1`, 14%.
On to `Nc1ccc(-c2ccccc2)cc1`, for which the inhibition was -0.13%.
`O=C(O)c1ccc(N(c2ccccc2)c2ccccc2)cc1`: the inhibition was -2.79%.
For `Cc1ccc(C(=O)Nc2ccc(N3CCN(C(=O)c4ccco4)CC3)cc2)cc1`, the inhibition is -1.89%.
On to `S=C1NC2(CCCCCC2)N=C1c1ccccc1`, for which the inhibition is 6.12%.
With `S=C1NC2(CCCCC2)N=C1c1ccccc1` the figure was -4.42%.
The value for `CC(=O)Nc1nonc1-c1nc2ccccc2n1CC1CC1` was 6.72%.
With `O=C(CSc1nnc(SCc2ccc(Cl)cc2)s1)N/N=C/c1ccc(C(=O)O)cc1` the figure was -0.08%.
For `CC1CCN(S(=O)(=O)c2ccc3c(c2)N(CC(=O)N(C)Cc2ccco2)C(=O)CO3)CC1`, the inhibition was 3.45%.
Take `N#C/C(=C/c1cn(-c2ccccc2)nc1-c1cccc(OCc2ccccc2)c1)C(=O)NCCCn1ccnc1`: the inhibition is -3.98%.
With `CCCOc1cccc(-c2nn(-c3ccccc3)cc2/C=C(\C#N)C(=O)NCCCn2ccnc2)c1` the figure was 1.02%; with `O=C(NCCCn1ccnc1)c1cn(-c2ccccc2)nc1-c1ccc(F)cc1`, 6.07%; with `CCOc1cccc(-c2nn(-c3ccccc3)cc2/C=C(/C#N)C(=O)NCCCn2ccnc2)c1`, 6.31%.
The value for `CC(C)C(=O)Nc1cccc(C(=O)Nc2cc([N+](=O)[O-])ccc2F)c1` was -8.76%.
For `COc1ccc(C(=O)O/N=C(\N)c2ccc(Cl)cc2)cc1`, the inhibition was 2.64%.
The value for `CN1CCCN(C(=O)CNC(=O)c2ccccc2F)CC1` was -1.28%.
The value for `Cc1c(C(C)(C)C)sc(=NC(=O)c2ccccc2O)n1C` was -24.8%; that for `Nc1[nH]c(N=NC(=O)c2ccc(F)cc2)c2ccccc12` was 12.2%; that for `Nc1[nH]c(N=NC(=O)c2ccc(Cl)cc2)c2ccccc12` was 10.9%.
As to `CC(=O)N=Nc1[nH]c(N)c2ccccc12`, the inhibition was -6.73%.
With `Nc1[nH]c(N=NC(=O)c2ccccc2)c2ccccc12` the figure was 19%; with `Cc1ccc(N2CC(C(=O)Nc3nc4ccc(S(C)(=O)=O)cc4s3)CC2=O)cc1` (centres undefined), -4%.
The value for `COc1cc(C(=O)NCc2ccccc2)ccc1OC(F)F` was 2.29%.
With `Cc1cccc(NC2=C/C(=N/S(=O)(=O)c3cccs3)c3ccccc3C2=O)c1` the figure was 22.8%.
Turning to `Cc1ccc(NC2=C/C(=N/S(=O)(=O)c3cccs3)c3ccccc3C2=O)cc1`, the inhibition is 2.95%.
As to `O=S(=O)(/N=C(/Nc1ccccc1)c1ccccc1)c1cccs1`, the inhibition was -0.58%.
On to `Cc1ccc(NC2=C/C(=N/S(=O)(=O)c3cccs3)c3ccccc3C2=O)cc1C`, for which the inhibition was -0.69%.
With `O=C1C=C(Nc2ccccc2)c2ccccc2C1=O` the figure was -0.21%; with `Cc1ccc(S(=O)(=O)/N=C2\C=C(NS(=O)(=O)c3ccccc3)C(=O)c3ccccc32)c(C)c1`, 10.6%.
The value for `Cc1ccc(NC2=CC(=O)C(=O)c3ccccc32)c(C)c1` was -11%; that for `O=C1C=C(Nc2ccc(O)cc2)C(=O)c2ccccc21` was 24.1%; that for `O=C(C1CC(=O)N(c2ccc(F)cc2)C1)N1CCC(c2nc3ccccc3[nH]2)CC1` (centres undefined) was -1.46%.
With `COc1ccc(-c2cc(C(=O)Nc3ccc(F)cc3F)no2)cc1`, the inhibition is -13.1%.
As for `CC(C)n1nnnc1SCC(=O)NNC(=O)C1CCCCC1`, the inhibition was -0.25%.
The value for `COC(=O)[C@@H]1C[C@@]2(O)[C@@H](O)[C@@H](O)[C@@H](O)C[C@H]2N1CC1CCCCC1` was -4.19%; that for `CCCCn1c(N)c(N(C(=O)CSc2nnnn2-c2ccccc2C)C2CCCC2)c(=O)[nH]c1=O` was -10.4%; that for `CC1CC(C)CN(C(=O)COc2ccc([N+](=O)[O-])cc2Cl)C1` (centres undefined) was 0.5%.
With `CSCCC(NC(=O)c1ccccc1)C(=O)OCC(=O)Nc1ccc(C)c(Cl)c1` (centres undefined) the figure was 0.6%; with `COc1ccc(OCc2nnc(SCC(N)=O)n2-c2ccccc2OC)cc1`, -0.95%.
The value for `O=[N+]([O-])c1cc(Cl)c(O)c2ncccc12` was -6.45%; that for `O=S(=O)(c1ccc(Cl)cc1)N1CCN(Cc2ccc(O)c3ncccc23)CC1` was 19.8%; that for `O=[N+]([O-])c1cc2c(cc1CN1CCN(c3ccccc3)CC1)OCO2` was 1.15%.
For the compound `c1ccc(N2CCN(Cc3ccnc4ccccc34)CC2)cc1`, the inhibition was -0.44%.
For `Oc1ccc2ccccc2c1CN1CCN(c2ccccc2)CC1`, the inhibition was 0.87%.
The value for `Oc1ccc(COCc2ccccc2)c2cccnc12` was 22.4%; that for `COc1ccc(C2C(C(=O)Nc3cc(C)on3)c3ccccc3C(=O)N2C)cc1` (centres undefined) was 7.42%.
`CCCCNS(=O)(=O)c1cc(-c2nn(C)c(=O)c3ccccc23)ccc1C`: the inhibition is -6.29%.
In the case of `CC(=O)N1N=C(c2ccc(Br)cc2)OC12CCCC2`, the inhibition was -0.33%.
The value for `C=CCSc1nc(N)c(C(=O)Nc2ccccc2OC)cc1C(=O)Nc1ccccc1` was 6.7%.
Consider `COc1ccccc1NC(=O)c1c(N=Cc2c(O)ccc3ccccc23)cnn1C`, for which the inhibition is 15.2%.
Take `Cc1cc(OCC(=O)OCC(=O)N2CCc3ccccc3C2)ccc1Cl`: the inhibition was -4.55%.
Consider `Cc1ccc(NN=C2C(=O)OC(C)(C)OC2=O)c(C)c1`, for which the inhibition is -14.3%.
Regarding `Cc1ccc(C2Nc3ccccc3NC3=C2C(=O)CC(C)(C)C3)c(O)c1` (centres undefined), the inhibition was -4.27%.
For `O=C(c1ccccc1F)N1CCN(C(=O)C(c2ccccc2)c2ccccc2)CC1`, the inhibition was 6.85%.
The value for `O=c1ccc(Cl)nn1-c1ccccc1` was -0.77%; that for `CSCCC(NC(=O)COc1ccccc1)C(=O)N1CCCCC1` (centres undefined) was 0.87%.
With `CC(=O)c1ccc(S(=O)(=O)NCCCC(=O)N(C)Cc2ccc3c(c2)OCO3)cc1`, the inhibition was -23.5%.
With `CCOC(=O)C(=O)Nc1cc(C)nn1-c1nc2ccccc2[nH]1`, the inhibition was 11.3%.
Consider `Cc1cc(NC(=O)CC#N)n(-c2nc3ccccc3[nH]2)n1`, for which the inhibition is -16.5%.
The value for `CCCOc1ccc(C(C)=O)cc1CSc1nc(O)cc(=O)[nH]1` was 4.86%.
Take `COc1ccc(C(=O)NCC(=O)N2CCN(C(=O)c3ccco3)CC2)cc1`: the inhibition is -3.4%.
The value for `O=C(COc1c(Br)cc(Br)cc1Br)N/N=C/c1ccco1` was -0.44%.
For the compound `COc1cc(NCc2ccccc2O)c2ncccc2c1`, the inhibition was -8.87%.
As for `CN(C)CCCNc1c2ccccc2nc2ccccc12`, the inhibition was -0.82%.
As for `CN(C)CCCNC(=O)c1ccccn1`, the inhibition is -2.43%.
Turning to `CN(C)CCCNC(=O)c1ccc(-c2ccccc2)cc1`, the inhibition was -6.67%.
Turning to `CC(C)C(=O)N1CCC(n2nccc2NC(=O)CCOc2ccccc2)CC1`, the inhibition was 0.18%.
The value for `COc1ccc(/C=N/NC(=O)CN2CCS(=O)(=O)CC2)cc1` was -0.94%; that for `CCOC(=O)c1[nH]c2c(c1-c1ccccc1)C(=O)CC(c1ccc(OC)c(OC)c1)C2` (centres undefined) was 8.75%; that for `O=C(NC(Cc1ccccc1)C(=O)O)/C(=C/c1ccccc1)NC(=O)c1ccc(Br)o1` (centres undefined) was 3.22%.
With `CCCCCn1c(=NC(=O)c2cccnc2)c(C#N)cc2c(=O)n3cccc(C)c3nc21` the figure was -3.21%; with `O=C(COC(=O)c1cccc(S(=O)(=O)NCc2ccccc2)c1)c1ccccc1`, 3.76%; with `O=C(NCC(c1cccs1)N1CCOCC1)c1ccc(Cl)c(S(=O)(=O)N2CCOCC2)c1` (centres undefined), -3.43%.
With `CC1CCN(Cc2c(C(=O)N/N=C/c3ccccc3O)nnn2-c2nonc2N)CC1` the figure was -0.06%; with `Nc1nonc1-n1nnc(C(=O)N/N=C/c2ccccc2Br)c1CN1CCCC1`, 1.45%; with `O=C(CN1C(=O)c2cccc3cccc1c23)NCC1CCCO1` (centres undefined), 7.9%.
Take `Cc1[nH]c(=O)c(C#N)c(C)c1CSc1ncccn1`: the inhibition is -0.63%.
With `CN(C)c1ccc(NC(=S)c2ccc3ccccc3n2)cc1`, the inhibition was 5.3%.
The value for `S=C(Nc1ccccc1)c1ccccn1` was 3.81%.
The value for `Cc1cc(C)c2oc(C(=O)N(Cc3ccccc3)C3CCS(=O)(=O)C3)cc(=O)c2c1` (centres undefined) was -2.06%; that for `CC1(C)S[C@@H]2[C@H](NC(=O)Cc3ccccc3)C(=O)N2[C@H]1C(=O)O` was -10.5% and 1.49%; that for `CC1(C)SC2c3ccccc3C(=O)N2C1C(=O)O` (centres undefined) was -0.07%.
For `CC(C)C[C@H]1COCCS(=O)(=O)N1Cc1cccc(C(F)(F)F)c1`, the inhibition is -20%.
For the compound `O=C(NC1CCCCC1)C1CCN(c2nnnn2-c2ccccc2)CC1`, the inhibition was -1.63%.

The term inhibition denotes the change of the read-out against control, counted positive when it falls.
